# PubChem BioAssay AID485364 (National Center for Advancing Translational Sciences (NCATS), 2010)
# In all, about 360,000 compounds went through this assay and about 11,000 (3.1%) were called active. Another 4% or so got no clear call; they are omitted. Calls follow the shape of the dose curve; as a rule, active = well fitted inhibition curve with a large enough effect; inconclusive = small, poorly fitted or top-dose-only effect; inactive = no such curve, though single readings can be large or run the other way. What follows is part of a selection rich in actives, with near analogues and random picks from the rest. Entries that show only a call come without a potency.
# Molecular target: Schistosoma mansoni thioredoxin glutathione reductase (TGR) (UniProt Q962Y6)
# Assay: qHTS Assay for the Inhibitors of Schistosoma Mansoni Peroxiredoxins; also: nearly all actives have a fitted effect of over 60% in size
# Settings: purified TGR, DTNB reduction, TNB absorbance 405 nm; series mostly up to 114 µM
# Summary of the method: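 TGR 20 nM + NADPH 100 uM (dispensed conc.), cpd preinc 15 min RT; start with NADPH (500 uM addition) then DTNB (15 mM addition). Kinetic TNB absorbance, 405 nm filter. Four-parameter Hill fit across titration.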
# Potency is read from the fitted curve at half-maximal effect.
row,Structure (SMILES),Potency
1,O=C(CCl)Nc1cccc(CP(=O)(c2ccccc2)c2ccccc2)c1,11.2 µM (active)
2,CCc1nc2cccnc2n1-c1ccc(C(=O)O)cc1,44.7 µM (active)
3,Cc1c(C(=O)Nc2cccc(Cl)c2)oc2ccc(S(=O)(=O)N3CCOCC3)cc12,inactive
4,Cc1cccc(OCCSc2nc3ccc(NC(=O)COc4ccccc4C)cc3s2)c1,inactive
5,O=C(c1c(Cl)nc2sccn12)N1CCCc2ccccc21,inactive
6,COc1ccc2c(c1)C=C(C(=O)NCc1cc(Br)ccc1OC)CO2,inactive
7,NC(=O)C1CCN(C2OC(=O)c3ccccc32)CC1 (stereo not given),inactive
8,COc1ccc(S(=O)(=O)c2c(Nc3ccc(C)cc3)sc(C(=O)c3ccc(C)cc3)c2N)cc1,inactive
9,Cc1c(-c2ccccc2)n[nH]c1C(=O)N=Nc1c(O)[nH]c2ccccc12,inactive
10,CN(CCOc1ccccc1)C(=O)c1cc(-c2ccco2)nc2ccccc12,3.16 µM (active)
11,O=C(COC(=O)c1cccs1)NCc1cccs1,inactive
12,CCOC(=O)c1c(NC(=O)/C=C/c2ccc(OC)cc2)sc2c1CCC(C)C2 (stereo not given),inactive
13,CSc1nc(=O)c2c(n1C)NC(=O)CC2c1ccccc1OC(C)C (stereo not given),inactive
14,CC1CN(C(=O)N2CCC(C(=O)NCc3ccco3)CC2)c2cc(Cl)ccc2O1 (stereo not given),inactive
15,Cc1ccc(C(=O)NC(=S)NCc2cccnc2)cc1,inactive
16,CS(=O)(=O)C1=NN2C(=N)/C(=C\c3ccc(OCCOc4ccccc4)cc3)C(=O)N=C2S1,inactive
17,Cc1cccc(C)c1NC(=O)CCCSc1nnc(-c2ccco2)n1-c1ccccc1,89.1 µM (active)
18,O=C(CCN1CCCCC1)NCC(=O)Nc1ccc(Br)cc1C(=O)c1ccccc1,inactive
19,CCN1CCN(c2cc(C)c3cc(NC(=O)c4cc(Cl)ccc4OC)ccc3n2)CC1,inactive
20,CCCc1nn2c(=O)cc(COC(=O)c3ccc(NC(=O)COc4ccc(F)cc4)cc3)nc2s1,inactive
21,COc1cc(N2C(=O)CSC2=S)cc(OC)c1OC,inactive
22,CC(C)CC(=O)NCC(c1ccc2c(c1)OCO2)N1CCN(c2ccc(F)cc2)CC1 (stereo not given),inactive
23,C=Cc1ccc(Cn2c(C(=O)O)c(CNC3CCCC3)c3ccc(C)cc32)cc1,inactive
24,CC1=C(C(=O)Nc2ccc(Cl)cc2)C(c2ccco2)NC(=O)N1 (stereo not given),inactive
25,CCc1ccc(S(=O)(=O)c2nnn3c2nc(N2CCN(CC)CC2)c2sccc23)cc1,inactive
26,CCS(=O)(=O)C1=NSC2=NC(=O)/C(=C\c3ccc(OS(=O)(=O)c4ccccc4)cc3)C(=N)N21,inactive
27,COC(=O)c1cc(NC(=O)c2cnc(SC)nc2-c2ccccc2)cc(C(=O)OC)c1,inactive

row,Structure (SMILES),Potency
1,N#Cc1ccccc1Cn1cnc2nc3c(cc2c1=O)CCCC3,inactive
2,CCN(C(=O)CSc1nnc(C)n2c1cc1occc12)c1ccccc1,inactive
3,Cc1cc(=O)n(CC(=O)Nc2cccc([N+](=O)[O-])c2)c(-n2nc(C)cc2C)n1,inactive
4,CN(Cc1cccs1)C(=O)Cc1c[nH]c2ccccc12,inactive
5,Cc1c(Cl)cnc(NC(=O)COC(=O)c2ccc(S(=O)(=O)NCc3ccco3)cc2)c1Cl,28.2 µM (active)
6,CCOC(=O)C1CCN(c2nc3c(S(=O)(=O)c4ccc(CC)cc4)nnn3c3ccc(Cl)cc23)CC1,inactive
7,O=C(CSc1nc(-c2ccccc2)cs1)Nc1cccc([N+](=O)[O-])c1,inactive
8,O=C1c2cccc(OCC(=O)N3N=C(c4cccs4)CC3c3ccc(F)cc3)c2CCN1Cc1ccccc1 (stereo not given),inactive
9,NC(=O)C1=C[C@H](c2csc3ccccc23)C[C@H](OCc2ccc(CO)cc2)O1,inactive
10,CC(C)c1ccc(NC(=O)CN(C)S(=O)(=O)c2ccc3c(c2)c(=O)n(C)c(=O)n3C)cc1,inactive
11,O=C(CCS(=O)(=O)c1ccccc1)NC1CCCC1,inactive
12,COc1ccccc1NC(=O)/C=C/C(N)=O,2.82 µM (active)
13,C[C@@H](NC(=O)OC(C)(C)C)c1nnc(S(=O)(=O)Cc2ccccc2)o1,0.794 µM (active)
14,Fc1ccc(-c2ccc(-c3nn4c(-c5ccco5)nnc4s3)o2)cc1,50.1 µM (active)
15,Cc1cccc(N(CC(=O)N2CCOCC2)S(C)(=O)=O)c1,inactive
16,CCc1ccc(NC(=O)CN2C(=O)C(c3ccccc3)=NC23CCCCCC3)cc1,inactive
17,O=C(OCC(=O)c1c[nH]c2ccccc12)c1cccc(O)c1,inactive
18,Cc1nn(C(C)C(=O)NCCc2ccccc2)c(=O)c2c1sc1ccccc12 (stereo not given),inactive
19,Cc1ccc(CNC(=O)CCc2c(C)nn(-c3ccc(N4CCCC4)nn3)c2C)cc1,inactive
20,Cc1ccc(-n2ncc3c(=O)n(Cc4cccc(C(F)(F)F)c4)cnc32)cc1C,inactive
21,CCN(CC)S(=O)(=O)c1ccc2c(c1)nc(CN(C)C(=O)Nc1ccc(Cl)cc1)n2C,inactive
22,COc1ccc(CNC(=O)CS(=O)Cc2nc(-c3cccc(C)c3)oc2C)cc1 (stereo not given),inactive
23,CC(C)c1ccc(C2C(C#N)=C(N)Oc3c2oc(CO)cc3=O)cc1 (stereo not given),inactive
24,Cc1c(C(=O)N2CCCC2)oc2c1-c1nn(CC(=O)NCc3ccc(OC(C)C)cc3)cc1CC2,inactive
25,CC(=O)Nc1ccc(S(=O)(=O)NCCc2ccccc2)cc1,inactive
26,CCOc1cc(-c2nnc(SCC(=O)NC3CCCC3)nc2-c2ccc(OC)c(OCC)c2)ccc1OC,inactive
27,O=C(NCC12CC3CC(CC(C3)C1)C2)c1cc2nc(-c3ccccc3)cc(C(F)(F)F)n2n1,inactive

row,Structure (SMILES),Potency
1,COC(=O)c1ccccc1NC(=O)c1cncc(Br)c1,inactive
2,CC1CCCN(c2csc3ccc(F)cc3c2=O)C1 (stereo not given),inactive
3,COc1cc(C(=O)NCCS(=O)(=O)N2CCN(c3ccccc3)CC2)cc(OC)c1OC,inactive
4,Cc1cc(C)nc(SC(C)C(=O)N/N=C/c2cccs2)n1 (stereo not given),inactive
5,CCOc1ccc(CNC(=O)c2cc(-c3ccc(Cl)s3)nc3ccccc23)cc1,inactive
6,Cc1c(Cl)cccc1NC(=O)CCS(=O)(=O)c1ccc2c(c1)oc(=O)n2C,inactive
7,CC1=C(C(N)=O)C(c2ccc3c(c2)OCO3)n2nc(-c3cccc(C)c3)nc2N1 (stereo not given),0.251 µM (active)
8,O=C1c2ccccc2-c2ncnc3c(N4CCOCC4)cc(N4CCOCC4)c1c23,inactive
9,O=C(CSc1ccc(-c2ccco2)nn1)NCc1ccc2c(c1)OCO2,12.6 µM (active)
10,CC(=O)N1CCCc2cc(S(=O)(=O)N3CCC(C(=O)NCc4ccc(F)cc4)CC3)ccc21,inactive
11,Cn1cnc([N+](=O)[O-])c1Sc1n[nH]c(N)n1,10 µM (active)
12,CN(Cc1ccccc1)S(=O)(=O)c1ccc(F)c(C(=O)Nc2cccc(Cl)c2Cl)c1,inactive
13,CCOc1cc(NC(=O)CCl)c(OCC)cc1NC(C)=O,44.7 µM (active)
14,Cc1ccn(C(CC(=O)c2ccc(Br)cc2)C(=O)O)n1 (stereo not given),8.91 µM (active)
15,Cc1cccc(C)c1-n1ncc(C(=O)NCCCN2CCCCC2)c1C1CCN(C(=O)OC(C)(C)C)CC1,inactive
16,CC(=O)Nc1ccc(NC(=O)CSc2nnc3c4cc(Br)ccc4n(C)c3n2)cc1,inactive
17,COCCn1c(SCC(=O)c2cc(C)ccc2C)nc2cc(C(=O)NC3CCCC3)ccc2c1=O,inactive
18,CCOC(=O)c1c(S(=O)(=O)N2CCC(C(=O)NCc3ccccc3OC)CC2)c(C)n(C)c1C,inactive
19,N#Cc1nc(/C=C/c2ccc(F)cc2)oc1NC1CCCCC1,inactive
20,Cc1ccccc1CN1C[C@@H]2C[C@@H](c3ccc4nsnc4c3)N3CCC[C@@]23C1=O,inactive
21,Cc1ccc(-n2c(=O)c3cccnc3n2CC(=O)Nc2ccccc2C(F)(F)F)cc1C,inactive
22,COc1ccc(NC(=O)c2sc3nc(-c4cc5cccc(OC)c5oc4=O)[nH]c(=O)c3c2C)cc1,inactive
23,O=C(C1CCN(Cc2ccc(Cl)cc2)CC1)N1CCN(Cc2ccc3c(c2)OCO3)CC1,inactive
24,COc1ccccc1CCNC(=O)c1cccn1-c1nnc(N2CCCCC2)s1,inactive
25,CCC(=O)N1c2ccccc2CC1C(=O)N1CCN(c2ccccc2)CC1 (stereo not given),inactive
26,CCOC(=O)c1ccccc1CN1C(=O)c2ccccc2S1(=O)=O,inactive
27,CCc1ccc(NC(=O)CCCc2nnc3n(CCCOC)c(=O)c4sccc4n23)cc1,inactive

row,Structure (SMILES),Potency
1,COc1ccc(C2CC(c3cccs3)=NN2c2ccc(F)cc2)cc1OC (stereo not given),56.2 µM (active)
2,Cc1ccc(C)c(CN2C(=O)c3ccccc3S(=O)c3ccc(C(=O)N4CCOCC4)cc32)c1 (stereo not given),inactive
3,CCCCN(CCCNC(=O)c1cc(Nc2ccccc2OC)nc2ccccc12)c1ccccc1,inactive
4,O=c1[nH]c2ccccc2n2c(-c3ccccc3)nnc12,0.1 µM (active)
5,CCOc1ccc(NC(=O)c2c(NCc3cccc(OC)c3OC)sc3c2CCC3)cc1,inactive
6,COc1ccc(COCC(O)CN2CCC(C(N)=O)CC2)cc1 (stereo not given),inactive
7,CCOc1ccc(C2C(C(=O)Nc3ccc(Cl)cc3)=C(C)Nc3nc(C(F)(F)F)nn32)cc1 (stereo not given),inactive
8,CC1=C(C(=O)Nc2ccccc2)C(c2ccc(C)cc2)n2nc(SCc3ccccc3C)nc2N1 (stereo not given),inactive
9,Clc1ccc(CSc2nnc3c(n2)[nH]c2ccccc23)cc1,inactive
10,COc1ccc(-c2c3c(=O)n(C)c(=O)n(C)c3c3c(C)nc4ccccc4n23)cc1,inactive
11,CCc1ccc(NC(=O)CN2C(=O)CCSc3ccc(S(=O)(=O)N4CCCC4)cc32)cc1,inactive
12,CC(C)Cn1c(CCC(=O)O)ccc1-c1cccs1,22.4 µM (active)
13,COc1ccc2[nH]c(=O)c(CN(Cc3nnnn3CCc3ccccc3)CC3CCCO3)cc2c1 (stereo not given),inactive
14,Cc1cccc(NC(=O)Cn2cc(S(=O)(=O)Cc3ccccc3Cl)c3ccccc32)c1,inactive
15,Cc1onc(-c2c(Cl)cccc2Cl)c1C(=O)c1c[nH]c(C(=O)NC2CC2)c1,inactive
16,CCOC(=O)c1ccc(NC(=O)Cn2c(=O)n(-c3ccc(C)cc3)c(=O)c3c2cnn3C)cc1,inactive
17,Cn1c(=O)c([N+](=O)[O-])c(Oc2ccccc2)c2ccccc21,2.82 µM (active)
18,Cc1ccc(-c2nnc(SCC(=O)NCc3ccccc3)nc2-c2ccc(C)cc2)cc1,inactive
19,COc1ccc(Cl)cc1-n1c(CCC(=O)O)ccc1-c1ccc(C)cc1,39.8 µM (active)
20,O=C(c1cccc([N+](=O)[O-])c1)N1CCN(C(=O)c2ccco2)CC1,inactive
21,CCn1c(O)c2ccc(C(=O)N=NC(=O)c3cccnc3)cc2c1O,100 µM (active)
22,O=C(O)CN1c2cccc3cccc(c23)S1(=O)=O,35.5 µM (active)
23,Cc1cccc(N2CCN(c3ccc(C(=O)O)cc3NC(=O)c3ccccc3F)CC2C)c1 (stereo not given),inactive
24,COc1ccc(NC2CC(=O)N(C)C2=O)cc1 (stereo not given),15.8 µM (active)
